# In PubChem BioAssay (NCATS):
# Records with an inconclusive call do not appear. Where a call stands in place of a potency, no number is given. Activity calls are given as the source filed them. Calls come from the whole dose curve; as a rule, active = well fitted curve in the direction sought with a large enough effect; inconclusive = small, poorly fitted or top-dose-only effect, or another doubt; inactive = no such curve, though single readings can be large; an effect the other way counts as inactive or inconclusive.
# Assays:
# [1] = qHTS of pediatric cancer cell lines to identify multiple opportunities for drug repurposing: Primary screen for BT-37 cells (AID 1347094); note: series mostly up to about 57 µM
# Method in brief: (§1)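 Luminescence from CellTiter-Glo served as readout of metabolically active cells after 48 h compound exposure. Titrations: MIPE 11-point, from 0.78 nM; NPC 8-point, from 0.59 nM (final). Concentration-response curves came straight from the primary screen.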
# [2] = qHTS of pediatric cancer cell lines to identify multiple opportunities for drug repurposing: Primary screen for NB-EBc1 cells (AID 1347095)
# Method in brief: as §1
# [3] = qHTS of pediatric cancer cell lines to identify multiple opportunities for drug repurposing: Primary screen for U-2 OS cells (AID 1347096); note: nearly all actives have a fitted effect of over 50% in size
# Method in brief: (§2)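 Cells (500-1,000/well) in growth media were settled 5 h at 37 degrees C, then given compounds for 48 h. Viability was read as CellTiter-Glo luminescence. Primary runs used MIPE at 11 points (0.78 nM-46 µM) and NPC at 8 points (0.59 nM-46 µM); follow-ups used 11 points.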
# [4] = qHTS of pediatric cancer cell lines to identify multiple opportunities for drug repurposing: Primary screen for Saos-2 cells (AID 1347097); note: nearly all actives have a fitted effect of over 40% in size
# Method in brief: as §1
# [5] = qHTS of pediatric cancer cell lines to identify multiple opportunities for drug repurposing: Primary screen for SK-N-SH cells (AID 1347098); note: nearly all actives have a fitted effect of over 65% in size; note: potency is the fitted concentration of half-maximal effect
# Method in brief: (§3)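 Cells (500-1,000/well) rested 5 h, then received compounds for 48 h; metabolically active cells were measured by CellTiter-Glo luminescence. Final concentrations spanned up to 46 µM (MIPE, 11-point) or 0.59 nM-46 µM (NPC, 8-point) in primary screens, 11-point in follow-ups.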
# [6] = qHTS of pediatric cancer cell lines to identify multiple opportunities for drug repurposing: Primary screen for NB1643 cells (AID 1347099); note: nearly all actives have a fitted effect of over 50% in size
# Method in brief: as §1
# [7] = qHTS of pediatric cancer cell lines to identify multiple opportunities for drug repurposing: Primary screen for LAN-5 cells (AID 1347100); note: potency is the fitted concentration of half-maximal effect
# Method in brief: as §2
# [8] = qHTS of pediatric cancer cell lines to identify multiple opportunities for drug repurposing: Primary screen for BT-12 cells (AID 1347101); note: nearly all actives have a fitted effect of over 25% in size
# Method in brief: as §3
# [9] = qHTS of pediatric cancer cell lines to identify multiple opportunities for drug repurposing: Primary screen for OHS-50 cells (AID 1347103); note: nearly all actives have a fitted effect of over 40% in size
# Method in brief: as §3
# [10] = qHTS of pediatric cancer cell lines to identify multiple opportunities for drug repurposing: Primary screen for Rh18 cells (AID 1347102); note: nearly all actives have a fitted effect of over 65% in size
# Method in brief: as §2
SMILES,Potency [1],Potency [2],Potency [3],Potency [4],Potency [5],Potency [6],Potency [7],Potency [8],Potency [9],Potency [10]
Sc1ccccc1Cl,inactive,inactive,inactive,inactive,inactive,inactive,inactive,inactive,inactive,–
C[C@]12CC[C@H]3[C@@H](CC=C4C[C@@H](O)CC[C@@]43C)[C@@H]1CC[C@@H]2O,inactive,inactive,inactive,inactive,inactive,inactive,inactive,inactive,inactive,–
CCc1ccc(C2CCNCC2)cc1,inactive,inactive,inactive,inactive,inactive,inactive,inactive,inactive,–,inactive
O=C(N[C@H]1N=C(c2ccccc2F)c2cccc3c2N(CC3)C1=O)c1cc2ccccc2[nH]1,inactive,inactive,inactive,inactive,inactive,inactive,inactive,inactive,inactive,–
COc1cc(CC(C)N)cc2c1OCO2 (stereo not drawn),inactive,inactive,inactive,inactive,inactive,inactive,inactive,inactive,–,inactive
c1cc2c(c(N3CCNCC3)c1)OCCO2,inactive,inactive,inactive,inactive,inactive,inactive,inactive,inactive,inactive,–
COP(=S)(OC)Oc1ccc(Sc2ccc(OP(=S)(OC)OC)cc2)cc1,inactive,inactive,inactive,inactive,inactive,inactive,inactive,inactive,inactive,–
COC(=O)C1=CCCN(C)C1,inactive,inactive,inactive,inactive,inactive,inactive,inactive,inactive,inactive,–
CC(Cc1ccc2c(c1)OCO2)NO (stereo not drawn),inactive,inactive,inactive,inactive,inactive,inactive,inactive,inactive,inactive,inactive
CN(C)CCc1c[nH]c2ccc(O)cc12,inactive,inactive,inactive,inactive,inactive,inactive,inactive,inactive,inactive,–
NCc1cccnc1,inactive,inactive,inactive,inactive,inactive,inactive,inactive,inactive,inactive,–
OC(c1ccccc1)(c1ccccc1)C1CCNCC1,inactive,inactive,inactive,inactive,inactive,inactive,–,inactive,–,–
Cc1ccc(N=CN(C)C=Nc2ccc(C)cc2C)c(C)c1,inactive,inactive,inactive,inactive,inactive,inactive,inactive,inactive,inactive,–
OC(O)C(Cl)(Cl)Cl,inactive,inactive,inactive,inactive,inactive,inactive,inactive,inactive,inactive,inactive
ClC1=C(Cl)C2(Cl)C(CBr)CC1(Cl)C2(Cl)Cl (stereo not drawn),inactive,inactive,inactive,inactive,inactive,inactive,inactive,inactive,inactive,–
O=C(CCCN1CCC(n2c(=O)[nH]c3ccccc32)CC1)c1ccc(F)cc1,inactive,inactive,inactive,inactive,inactive,inactive,inactive,–,–,inactive
C[C@]12CC[C@H]3[C@@H](CCC4=CC(=O)CC[C@@]43C)[C@@H]1CC[C@@H]2C(=O)O,inactive,inactive,inactive,inactive,inactive,inactive,inactive,inactive,inactive,–
CC(C)C(Br)C(=O)NC(N)=O (stereo not drawn),inactive,inactive,inactive,inactive,inactive,inactive,inactive,inactive,inactive,inactive
O=C(O)c1nn(Cc2ccc(Cl)cc2Cl)c2ccccc12,inactive,inactive,inactive,inactive,inactive,inactive,inactive,inactive,inactive,inactive
CCN(CC)C(C)C(=O)c1ccccc1 (stereo not drawn),inactive,inactive,inactive,inactive,inactive,inactive,inactive,inactive,inactive,inactive
CC(C)NCC(O)c1ccc(N)c(C#N)c1 (stereo not drawn),inactive,inactive,inactive,inactive,inactive,inactive,inactive,inactive,inactive,inactive
CCOP(=S)(OCC)O/N=C(\C#N)c1ccccc1,inactive,inactive,inactive,inactive,inactive,inactive,inactive,inactive,inactive,–
COP(=O)(OC)C(O)C(Cl)(Cl)Cl (stereo not drawn),inactive,inactive,inactive,inactive,inactive,inactive,inactive,inactive,inactive,inactive

SMILES,Potency [1],Potency [2],Potency [3],Potency [4],Potency [5],Potency [6],Potency [7],Potency [8],Potency [9],Potency [10]
NC(=O)CN1CCCC1=O,inactive,inactive,inactive,inactive,inactive,inactive,inactive,inactive,inactive,–
CCCOC(=O)Cc1ccc(OCC(=O)N(CC)CC)c(OC)c1,inactive,inactive,inactive,inactive,inactive,inactive,inactive,inactive,inactive,inactive
CC(CC(C(N)=O)(c1ccccc1)c1ccccc1)N(C)C (stereo not drawn),inactive,inactive,inactive,inactive,inactive,inactive,inactive,inactive,–,inactive
O=c1[nH]c2cc(Cl)ccc2n1C1CCNCC1,inactive,inactive,inactive,inactive,inactive,inactive,inactive,inactive,inactive,inactive
CN(C)CCc1c[nH]c2cccc(O)c12,inactive,inactive,inactive,inactive,35 µM (active),inactive,38.2 µM (active),inactive,inactive,inactive
COc1cc(CC#N)cc(OC)c1OC,inactive,inactive,inactive,inactive,inactive,inactive,inactive,inactive,inactive,inactive
O=C(CCCCl)c1ccc(F)cc1,inactive,inactive,inactive,inactive,inactive,inactive,inactive,inactive,inactive,inactive
O=c1n(Cl)c(=O)n(Cl)c(=O)n1Cl,inactive,inactive,inactive,inactive,inactive,inactive,inactive,inactive,inactive,inactive
CCOC(=O)c1cncn1C(C)c1ccccc1 (stereo not drawn),inactive,inactive,inactive,inactive,inactive,inactive,inactive,inactive,inactive,inactive
C[C@H]1CNCCc2ccc(Cl)cc21,inactive,inactive,inactive,inactive,inactive,inactive,inactive,inactive,–,–
CCN(CC)Cc1nccn1-c1ccc([N+](=O)[O-])cc1C(=O)c1ccccc1Cl,inactive,inactive,inactive,inactive,inactive,inactive,–,inactive,–,inactive
C1CN2CCC1CC2,inactive,inactive,inactive,inactive,inactive,inactive,inactive,inactive,inactive,–
CNC(=O)Oc1cccc2ccccc12,inactive,inactive,inactive,inactive,inactive,inactive,inactive,inactive,inactive,inactive
CCCC(C)C1(CC)C(=O)N=C(S)NC1=O (stereo not drawn),inactive,inactive,inactive,inactive,inactive,inactive,inactive,inactive,inactive,inactive
CCOC(=O)C(c1c(O)c2ccccc2oc1=O)c1c(O)c2ccccc2oc1=O,inactive,inactive,inactive,inactive,inactive,inactive,inactive,inactive,inactive,inactive
CN(C)CCc1c[nH]c2ccccc12,inactive,inactive,inactive,inactive,inactive,inactive,inactive,inactive,–,–
CCCC[N+]1(C)[C@@H]2CC(OC(=O)[C@H](CO)c3ccccc3)C[C@H]1[C@@H]1O[C@@H]12 (stereo partly drawn),inactive,inactive,inactive,–,inactive,inactive,–,inactive,inactive,inactive
C=CCN1CC[C@]23CCCC[C@H]2[C@H]1Cc1ccc(O)cc13,inactive,inactive,inactive,–,inactive,inactive,–,inactive,inactive,inactive
CCC(=O)O[C@H]1CC[C@H]2[C@@H]3CCC4=CC(=O)CC[C@]4(C)[C@H]3CC[C@]12C,inactive,inactive,inactive,–,–,inactive,–,inactive,–,inactive
O=C(O)Cc1ccccc1,inactive,inactive,inactive,–,inactive,inactive,inactive,inactive,inactive,inactive
CC(C)(O)C(Cl)(Cl)Cl,inactive,inactive,inactive,–,inactive,inactive,–,inactive,inactive,inactive
NC1(c2ccccc2)CCCCC1,inactive,inactive,inactive,–,inactive,inactive,inactive,–,–,inactive
